Among the data in PubChem BioAssay AID1461 (National Center for Advancing Translational Sciences (NCATS), 2008) are Potency values, retold here.

The whole screen tested about 220,000 compounds, of which about 2,300 (1%) were called active. Entries that show only a call come without a potency. Roughly 6% stayed inconclusive and do not appear here. This is one part of a sample in which actives are shown more often than they occur. Calls follow the shape of the dose curve; as a rule, active = well fitted inhibition curve with a large enough effect; inconclusive = small, poorly fitted or top-dose-only effect, or effect the other way; inactive = no such curve, though single readings can be large or run the other way.
Potency is read from the fitted curve at half-maximal effect.

Chain of Neuropeptide S receptor (Homo sapiens) (Q6W5P4 whole entry, looked up): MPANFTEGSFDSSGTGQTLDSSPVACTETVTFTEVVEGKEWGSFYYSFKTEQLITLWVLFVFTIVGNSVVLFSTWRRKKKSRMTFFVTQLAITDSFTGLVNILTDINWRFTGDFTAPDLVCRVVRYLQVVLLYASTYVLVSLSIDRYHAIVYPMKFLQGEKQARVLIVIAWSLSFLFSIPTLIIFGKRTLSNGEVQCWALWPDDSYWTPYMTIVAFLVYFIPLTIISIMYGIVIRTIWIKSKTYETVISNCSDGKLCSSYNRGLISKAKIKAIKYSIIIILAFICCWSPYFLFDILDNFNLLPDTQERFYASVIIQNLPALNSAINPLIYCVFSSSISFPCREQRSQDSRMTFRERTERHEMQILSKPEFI

This experiment addresses Neuropeptide S receptor (Homo sapiens) (UniProt Q6W5P4). Put plainly: qHTS Assay for Antagonists of the Neuropeptide S Receptor: cAMP Signal Transduction. Also: nearly all actives have a fitted effect of over 50% in size. Conditions: CHO-NPSR cells, cAMP TR-FRET, antagonist mode; series mostly up to 38.3 µM. An excerpt:
NIH Chemical Genomics Center [NCGC] NIH Molecular Libraries Probe Production centers Network [MLPCN] MLPCN Grant: X01-DA026210-01 Assay Submitter (PI): Heilig, Markus Alexander NCGC Assay Overview: Neuropeptide S receptor (NPSR), previously known as GPR154, is a recently de-orphanized G protein coupled receptor. Its endogenous ligand is the 20 amino acids peptide Neuropeptide S (NPS). […] NPS and its receptor are found in various tissues. Specifically they are highly expressed in brain areas that have been implicated in modulation of arousal, stress and anxiety. Central administration of NPS in mice produces an unusual profile of activity by inducing wakefulness and arousal, while at the same time suppressing anxiety. Therefore, NPSR may represent a novel drug target for the treatment of sleep and anxiety disorders. To identify NPSR antagonists, we developed a cell-based cAMP assay. NPS can stimulate the production of cAMP in Chinese hamster ovary cells stably expressing NPS receptor. This change in intracellular cAMP level can be detected by a homogeneous LANCE cAMP assay based on the TR-FRET (time resolved fluorescence resonance energy transfer) between a europium-labeled cAMP tracer complex and a cAMP-specific antibody labeled with Alexa Fluor 647. The europium-labeled cAMP tracer complex is formed by the tight interaction between Biotin-cAMP (b-cAMP) and streptavidin labeled with Europium-W8044 chelate (Eu-SA). Light pulse at 320 nm excites the europium of the cAMP tracer and the energy emitted is transferred to the Alexa molecule bound to the cAMP antibody, generating a TR-FRET signal at 665 nm. Residual energy from the europium will produce a light at 620 nm. The native unlabeled cAMP from cell lysates competes with the europium-cAMP tracer for antibody binding and reversely reduces the emission signal of Alexa by interrupting FRET between the two labeled molecules. Both emission signals from the FRET donor (620 nm) and the acceptor (665 nm) can be detected by a plate reader in the TRF mode. Expression of result in fluorescence ratio (665 nm/620 nm) helps to normalize differences due to cell density and reagent dispensing. This assay was successfully optimized to a 1536-well plate format.
NCGC Assay Protocol Summary: A Chinese hamster ovary (CHO) cell line stably expressing the NPS receptor (CHO-NPSR) was obtained from Dr. Heilig lab at NIAAA and maintained in F-12 Kaighn's media (Invitrogen, Carlsbad, CA, 21127) supplemented with 10 % FBS, 100 units/ml penicillin, 100 ug/ml streptomycin and 250 ug/ml geneticin at 37C, 5% CO2 in a humidified atmosphere. Before the assay, aliquots of cells were frozen and stored at -135C. The assay was performed in 1536-well format. Data are reported for both the ratio of the two emission wavelengths, and also for the component 'donor' channel, Em2=620. Data were normalized to the controls for basal activity (DMSO only) and 100% inhibition (No NPS control). IC50 values were determined from concentration-response data modeled with the standard Hill equation. NPS 1536-well assay protocol: (1) Fresh or frozen CHO-NPSR cells were suspended in F-12 Kaighn's media supplemented with 10 % FBS, 100 units/ml penicillin and 100 ug/ml streptomycin. Cells were plated at 4 ul/well (1200 cells) to white, tissue culture treated 1536-well plates, and then cultured at 37C, 5 % CO2 for 16 to 30 hours. (2) Add 23 nl/well of compound in DMSO solution. The final titration for each compound was between 0.6 nM and 46 uM. (3) Add 1 ul of stimulation reagent (1X HBSS buffer, 5 mM HEPES, 0.1% BSA, 500 uM RO-201724 (Sigma-Aldrich, B8279), 1.5% Alexa 647-labeled anti-cAMP antibody (from Perkin Elmer), 100 nM NPS) (4) Incubation at 37C, 5 % CO2 for 60 min. (5) Add 1 ul/well detection reagent. Detection reagent was prepared by adding biotin labeled cAMP (4%), streptavidin labeled with Europium-W8044 chelate (1.33%) and TritonX-100 (1%) to detection buffer. […]
A general note: In qHTS, concentration-response curves come from the screen itself.
As for `CC(=O)Oc1ccccc1C(=O)Nc1ncc([N+](=O)[O-])s1`, the Potency was 3.16 µM (active).

`Fc1ccc(C2N3CCCN23)cc1` (stereo not given): the Potency result is “inactive”.

With `CCOc1cccc(=NC2CCCCC2)c2c(C)[nH]c(C)c12`, the Potency is 6.31 µM (active).

In the case of `O=c1[nH]c(CN2CC=C(c3ccccc3)CC2)nc2scc(-c3cccs3)c12`, the Potency result was “inactive”.

Take `COc1cccc(N2C(=O)NC(=O)/C(=C\c3ccc([N+](=O)[O-])s3)C2=O)c1`: the Potency entry is “inactive”.

In the case of `CC(=O)Cc1ccc(OC(C)C)cc1`, the Potency entry is “inactive”.

With `C/C=C/CC1(CC)C(=O)NC(=S)NC1=O`, the Potency entry was “inactive”.

For `COc1cccc(CN2CCCC(C(=O)c3ccccc3SC)C2)c1O` (stereo not given), the Potency entry was “inactive”.

On to `COc1ccc(-n2c(O)c(C(C)=Nc3ccc4c(c3)CCC4)c(=O)[nH]c2=O)cc1`, for which the Potency entry was “inactive”.

Regarding `CCCCCCCCCCCCn1ccc(=N)cc1`, the Potency was 6.31 µM (active).

On to `O=C1CC(=O)N(Cc2ccccc2)C(=O)N1CCCCCCN1C(=O)CC(=O)N(Cc2ccccc2)C1=O`, for which the Potency entry was “inactive”.

Turning to `CCC(C)n1c(O)c(/C=N/Nc2nc3c(c(=O)n(C)c(=O)n3C)n2C)c(=O)[nH]c1=S` (stereo not given), the Potency result was “inactive”.

For `CC1=C2C(=O)C3C(CC=C4CC(OC5OC(O)C(O)C(O)C5CO)CCC43C)C2CCC12OC1CC(C)CNC1C2C` (stereo not given), the Potency result is “inactive”.

On to `CC1C2Cn3c(nc4ccccc43)C1N(C)O2` (stereo not given), for which the Potency result was “inactive”.

`Cc1cccc(N2C(=O)NC(=O)/C(=C\c3cnn(-c4ccccc4)c3)C2=O)c1`: the Potency is 10 µM (active).

Turning to `CNC(=O)Nc1ccc(C(O)(C(=O)OC)C(F)(F)F)cc1` (stereo not given), the Potency result was “inactive”.

Turning to `CCN1CC2C3CCC(C)(O3)C2C1` (stereo not given), the Potency result was “inactive”.

For the molecule `O=c1[nH]c(=O)n(-c2ccc(F)cc2)c(O)c1C=NCCN1CCCCC1`, the Potency result was “inactive”.

Take `O=C1NC(=O)N(c2ccc(F)cc2)C(=O)/C1=C/c1ccc2c(c1)CCCN2Cc1ccccc1`: the Potency result was “inactive”.

Take `CN(C)CC1CCCCC1=O` (stereo not given): the Potency result was “inactive”.
